Test results taken from PubChem BioAssay (NCI).
About 83,000 compounds went through this panel and 20% of them were active in at least one assay; those are over-represented in the sample as a whole.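 The endpoint reported here, percent growth, reads 100 for growth as untreated, 0 for no net growth and -100 for all cells dead.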 The source made the active and inactive calls. How the source made its calls: active means growth percent below 10; inactive means the rest.

What was measured:
Experiment in all cases: NCI-60 one-dose screen, 48 h (100 = growth as untreated, 0 = no growth, -100 = all killed)
Conditions in all cases: 10 µM unless noted
NCI-H226 lung = system: NCI-H226 lung
NCI-H322M lung = system: NCI-H322M lung
HOP-62 NSCLC = system: HOP-62 NSCLC
NCI-H460 lung = system: NCI-H460 lung
HOP-92 NSCLC = system: HOP-92 NSCLC
NCI-H522 lung = system: NCI-H522 lung
A549/ATCC NSCLC = system: A549/ATCC NSCLC
786-0 renal = system: 786-0 renal
COLO 205 colon = system: COLO 205 colon

Measured: growth

CNc1cc2nc3cc(NC)c(C)cc3cc2cc1C
active: NCI-H460 lung -85.8% | NCI-H522 lung -2.17% | A549/ATCC NSCLC -4.57% | COLO 205 colon -39.1%
inactive: NCI-H226 lung 26.4% | NCI-H322M lung 12.5% | HOP-62 NSCLC 10.7% | HOP-92 NSCLC 11.7% | 786-0 renal 12.9%

COC1=CC(=O)C(OC)=C(OC)C1=O
inactive: NCI-H226 lung 86.7% | NCI-H322M lung 94.2% | HOP-62 NSCLC 92.6% | NCI-H460 lung 96.6% | HOP-92 NSCLC 109% | NCI-H522 lung 100% | A549/ATCC NSCLC 114% | 786-0 renal 93.4% | COLO 205 colon 114%

Nc1c(C(=O)Nc2cccc3c2OCCO3)sc2nc3c(cc12)CN(Cc1ccccc1)CC3
inactive: NCI-H226 lung 82.5% | NCI-H322M lung 94.3% | HOP-62 NSCLC 72.5% | NCI-H460 lung 53.4% | HOP-92 NSCLC 83.4% | NCI-H522 lung 29.3% | A549/ATCC NSCLC 79.3% | 786-0 renal 87.1% | COLO 205 colon 90.9%

c1ccc(Sc2ncnc3ccccc23)cc1
inactive: NCI-H226 lung 82.2% | NCI-H322M lung 79.9% | HOP-62 NSCLC 99.4% | NCI-H460 lung 89.9% | HOP-92 NSCLC 48.9% | NCI-H522 lung 82.8% | A549/ATCC NSCLC 90.4% | 786-0 renal 87.6% | COLO 205 colon 108%

CC(C)n1cc2c(N)ncnc2n1
inactive: NCI-H226 lung 94.5% | NCI-H322M lung 86.6% | HOP-62 NSCLC 96.4% | NCI-H460 lung 107% | HOP-92 NSCLC 144% | NCI-H522 lung 99.3% | A549/ATCC NSCLC 102% | 786-0 renal 100% | COLO 205 colon 118%

C=C1CC2(OC1=O)C(=O)N(CCCCCCCCCCCCN1C(=O)C3(CC(=C)C(=O)O3)c3ccccc31)c1ccccc12 (stereo not given)
inactive: NCI-H226 lung 78.6% | NCI-H322M lung 95.1% | HOP-62 NSCLC 94.1% | NCI-H460 lung 73.1% | HOP-92 NSCLC 42.2% | NCI-H522 lung 16.2% | A549/ATCC NSCLC 97.6% | 786-0 renal 99.1% | COLO 205 colon 82.6%

COc1ccc(-c2cc(-c3cccnc3)nc3sc4c(=O)n(-c5ccc(C)cc5)cnc4c23)cc1OC
inactive: NCI-H226 lung 93.3% | NCI-H322M lung 92.4% | HOP-62 NSCLC 98.4% | NCI-H460 lung 101% | HOP-92 NSCLC 63.6% | NCI-H522 lung 99.8% | A549/ATCC NSCLC 103% | COLO 205 colon 97.6%

CS(=O)(=O)c1ccc(-c2cnc3ccc(-c4cccc(S(C)(=O)=O)c4)nn23)cc1
inactive: NCI-H226 lung 65.1% | NCI-H322M lung 32.8% | HOP-62 NSCLC 59.2% | NCI-H460 lung 21.4% | HOP-92 NSCLC 16% | NCI-H522 lung 58.4% | A549/ATCC NSCLC 31% | COLO 205 colon 46.2%
